Measurements: ChEMBL document CHEMBL1201862, “PubChem BioAssay data set” (2004)
The campaign covered roughly 58,000 sequences. About 4,000 (6.9%) were called active. Cut-off read from the data, not from the text of the source: active = GI50 up to about 1.1 µM and inactive = higher. Only a sample is shown. Entries with a potency or affinity are not part of this list.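 Method: 48-hour compound exposure of cells in 96-well plates, five concentrations, linear interpolation of endpoints. At the GI50, growth is halved.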

The substances below were run on SF-295 (assay: NCI tumour cell line growth inhibition, 48 h).
For “mu-(1,7-nanodiamine-N,N')bis-(cis-aminedichloroplatimum (II)), CHEMBL2146215”, the GI50 was 14.3 µM. Substance “[Bis(aminomethyl)tetramethylenesilane]dichloropaltinum(II), CHEMBL2146205” has a GI50 of 27.7 µM. For “[Bis(aminomethyl)pentamethylenesilane]tetrachloropaltinum(IV), CHEMBL2146204”, the GI50 was 3.3 µM. With “[Bis(aminomethyl)dimethylsilane]tetrachloroplatinum(IV), CHEMBL2146190” the GI50 was 4.39 µM. For “[Bis(aminomethyl)pentamethylenesilane]dichloropaltinum(II), CHEMBL2146202”, the GI50 was 2.65 µM. For “cis-Bis[[(trimethylsilyl)methyl]amino]tetrachloroplatinum(IV), CHEMBL2146191”, the GI50 was 13.7 µM. With “[Bis(aminomethyl)tetramethylenesilane]tetrachloropaltinum(IV), CHEMBL2146189” the GI50 was 5.25 µM. “[Bis(aminomethyl)ethylmethylsilane]tetrachloroplatinum(IV), CHEMBL2146192” gave a GI50 of 3.17 µM. With “[Bis(aminomethyl)dimethylsilane]dichloroplatinum (II), CHEMBL2146201” the GI50 was 11.9 µM. CISPLATIN, CHEMBL11359 gave a GI50 of 0.912 µM. Work on “[Bis(aminomethyl)diethylsilane]tetrachloroplatinum(IV), CHEMBL2146203” yielded a GI50 of 3.37 µM.
